According to publication PMC7862700, “An all-to-all approach to the identification of sequence-specific readers for epigenetic DNA modifications on cytosine”:

What was measured:
Experiment in all cases: DAPPL (digital affinity profiling via proximity ligation, sequencing); 10 mM Tris-HCl pH 7.5, 50 mM NaCl, 1 mM DTT, 4% glycerol, room temperature, 30 min; GST-TFs on glutathione beads, 16-mer random dsDNA library, 0.1% formaldehyde crosslink after washing; high values mean tight binding
[1] = target: T1, FLI1 (Homo sapiens, UniProt Q01543 1-452); settings: protein: recombinant; tags: N-terminal GST; dsDNA, one strand shown
T1 sequence: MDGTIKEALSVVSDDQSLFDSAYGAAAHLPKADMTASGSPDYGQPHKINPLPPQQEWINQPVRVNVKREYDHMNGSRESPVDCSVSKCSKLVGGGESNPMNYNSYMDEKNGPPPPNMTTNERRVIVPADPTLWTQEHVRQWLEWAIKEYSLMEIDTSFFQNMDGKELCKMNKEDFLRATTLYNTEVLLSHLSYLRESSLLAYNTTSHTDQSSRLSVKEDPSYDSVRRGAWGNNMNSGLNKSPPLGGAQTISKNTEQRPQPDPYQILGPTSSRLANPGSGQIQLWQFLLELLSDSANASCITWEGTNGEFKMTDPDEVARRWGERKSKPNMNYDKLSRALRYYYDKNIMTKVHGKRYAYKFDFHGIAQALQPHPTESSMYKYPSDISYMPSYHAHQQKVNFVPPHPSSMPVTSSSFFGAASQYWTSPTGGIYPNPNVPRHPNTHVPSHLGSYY
Method in brief: (§1)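 GST fusions of human transcription factors were expressed in yeast and captured with glutathione beads. Once given DNA barcodes and pooled alongside a tag-only sample, they were incubated for 30 min at room temperature with 200 nmole of a random double-stranded 16-mer DNA library in Tris/NaCl/DTT/glycerol buffer, then washed, crosslinked (0.1% formaldehyde), proximity-ligated, PCR-amplified and sequenced on an Illumina NextSeq500. The binding signal of each hexamer is its read frequency for a factor divided by its frequency for the tag-only sample.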

[2] = target: T2, ELK1 (Homo sapiens, UniProt P19419 1-428); settings: protein: recombinant; tags: N-terminal GST; dsDNA, one strand shown
T2 sequence: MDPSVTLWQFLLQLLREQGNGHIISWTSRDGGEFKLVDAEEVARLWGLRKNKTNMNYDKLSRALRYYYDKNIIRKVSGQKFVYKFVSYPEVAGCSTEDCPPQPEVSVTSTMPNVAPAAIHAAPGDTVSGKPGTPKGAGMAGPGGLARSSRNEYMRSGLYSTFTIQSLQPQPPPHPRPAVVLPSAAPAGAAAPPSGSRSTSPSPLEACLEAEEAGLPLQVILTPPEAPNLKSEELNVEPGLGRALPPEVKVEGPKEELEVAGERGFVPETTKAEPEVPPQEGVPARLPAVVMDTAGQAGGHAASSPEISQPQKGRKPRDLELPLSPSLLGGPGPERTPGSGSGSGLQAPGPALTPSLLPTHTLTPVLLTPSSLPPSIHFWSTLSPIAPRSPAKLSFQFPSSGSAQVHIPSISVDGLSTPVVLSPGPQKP
Method in brief: as §1

[3] = target: T3, GABPA (Homo sapiens, UniProt Q06546 1-454); settings: protein: recombinant; tags: N-terminal GST; dsDNA, one strand shown
T3 sequence: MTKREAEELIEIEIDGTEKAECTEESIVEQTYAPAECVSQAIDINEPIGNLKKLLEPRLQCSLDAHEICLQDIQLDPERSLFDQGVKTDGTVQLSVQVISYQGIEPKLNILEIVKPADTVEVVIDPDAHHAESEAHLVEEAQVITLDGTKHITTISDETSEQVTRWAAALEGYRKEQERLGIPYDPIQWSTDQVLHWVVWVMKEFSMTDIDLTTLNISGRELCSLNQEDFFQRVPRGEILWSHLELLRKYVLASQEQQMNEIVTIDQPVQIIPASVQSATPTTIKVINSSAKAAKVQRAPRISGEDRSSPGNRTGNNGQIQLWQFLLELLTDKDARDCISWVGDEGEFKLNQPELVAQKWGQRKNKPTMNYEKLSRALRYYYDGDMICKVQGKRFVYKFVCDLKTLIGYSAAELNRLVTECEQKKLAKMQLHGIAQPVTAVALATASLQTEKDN
Method in brief: as §1

[4] = target: T4, ERG (Homo sapiens, UniProt P11308 1-479); settings: protein: recombinant; tags: N-terminal GST; dsDNA, one strand shown
T4 sequence: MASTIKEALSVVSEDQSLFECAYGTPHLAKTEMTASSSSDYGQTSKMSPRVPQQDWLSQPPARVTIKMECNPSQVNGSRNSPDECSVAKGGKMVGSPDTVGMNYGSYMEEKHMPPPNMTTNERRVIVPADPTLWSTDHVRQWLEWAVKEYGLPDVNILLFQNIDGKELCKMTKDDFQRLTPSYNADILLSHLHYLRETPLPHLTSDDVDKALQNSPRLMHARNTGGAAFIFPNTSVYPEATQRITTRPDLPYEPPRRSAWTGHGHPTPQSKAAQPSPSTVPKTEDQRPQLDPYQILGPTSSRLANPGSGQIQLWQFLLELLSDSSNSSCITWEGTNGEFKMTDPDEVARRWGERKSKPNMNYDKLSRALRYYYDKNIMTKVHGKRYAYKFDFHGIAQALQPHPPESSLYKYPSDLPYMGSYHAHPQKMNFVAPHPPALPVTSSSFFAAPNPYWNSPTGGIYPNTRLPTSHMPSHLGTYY
Method in brief: as §1

[5] = target: ELF1 (Homo sapiens, UniProt P32519 1-619); settings: protein: recombinant; tags: N-terminal GST; dsDNA, one strand shown
Method in brief: as §1

[6] = target: T5, EHF (Homo sapiens, UniProt Q9NZC4 1-300); settings: protein: recombinant; tags: N-terminal GST; dsDNA, one strand shown
T5 sequence: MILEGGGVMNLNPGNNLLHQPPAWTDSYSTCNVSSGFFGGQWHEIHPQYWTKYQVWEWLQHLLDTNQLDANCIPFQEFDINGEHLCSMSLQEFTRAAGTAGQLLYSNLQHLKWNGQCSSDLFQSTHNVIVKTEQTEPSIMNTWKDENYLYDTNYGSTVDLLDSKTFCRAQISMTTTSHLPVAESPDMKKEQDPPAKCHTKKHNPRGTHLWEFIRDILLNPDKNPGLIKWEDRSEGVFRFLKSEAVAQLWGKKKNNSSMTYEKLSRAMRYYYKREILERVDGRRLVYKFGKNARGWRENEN
Method in brief: as §1

[7] = target: SPI1 (Homo sapiens, UniProt P17947 1-270); settings: protein: recombinant; tags: N-terminal GST; dsDNA, one strand shown
Method in brief: as §1

[8] = target: SPIB (Homo sapiens, UniProt Q01892 1-262); settings: protein: recombinant; tags: N-terminal GST; dsDNA, one strand shown
Method in brief: as §1

[9] = target: T6, ELK3 (Homo sapiens, UniProt P41970 1-407); settings: protein: recombinant; tags: N-terminal GST; dsDNA, one strand shown
T6 sequence: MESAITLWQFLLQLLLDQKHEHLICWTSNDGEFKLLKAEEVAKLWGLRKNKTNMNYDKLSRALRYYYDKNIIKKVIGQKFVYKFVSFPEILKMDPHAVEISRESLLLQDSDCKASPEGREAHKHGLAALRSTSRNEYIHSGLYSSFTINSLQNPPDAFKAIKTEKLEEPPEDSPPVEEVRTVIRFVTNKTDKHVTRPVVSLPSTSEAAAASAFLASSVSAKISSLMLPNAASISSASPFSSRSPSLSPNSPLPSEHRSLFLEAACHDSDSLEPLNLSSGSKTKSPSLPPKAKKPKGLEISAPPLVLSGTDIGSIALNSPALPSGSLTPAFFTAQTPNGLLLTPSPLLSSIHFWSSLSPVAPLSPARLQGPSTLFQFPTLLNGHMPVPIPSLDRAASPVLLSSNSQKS
Method in brief: as §1

[10] = target: T7, FEV (Homo sapiens, UniProt Q99581 1-238); settings: protein: recombinant; tags: N-terminal GST; dsDNA, one strand shown
T7 sequence: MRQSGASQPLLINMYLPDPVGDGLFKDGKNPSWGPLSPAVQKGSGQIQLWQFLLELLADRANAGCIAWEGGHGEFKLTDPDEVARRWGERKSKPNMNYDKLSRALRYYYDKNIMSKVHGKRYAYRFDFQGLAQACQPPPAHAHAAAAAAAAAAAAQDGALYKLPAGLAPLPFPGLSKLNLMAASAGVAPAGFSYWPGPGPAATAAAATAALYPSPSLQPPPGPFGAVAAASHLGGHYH
Method in brief: as §1

[11] = target: ETV5 (Homo sapiens, UniProt P41161 1-510); settings: protein: recombinant; tags: N-terminal GST; dsDNA, one strand shown
Method in brief: as §1

[12] = target: HSF1 (Homo sapiens, UniProt Q00613 1-529); settings: protein: recombinant; tags: N-terminal GST; chain copies: 3; dsDNA, one strand shown
Method in brief: as §1

[13] = target: T8, SPIC (Homo sapiens, UniProt Q8N5J4 1-248); settings: protein: recombinant; tags: N-terminal GST; dsDNA, one strand shown
T8 sequence: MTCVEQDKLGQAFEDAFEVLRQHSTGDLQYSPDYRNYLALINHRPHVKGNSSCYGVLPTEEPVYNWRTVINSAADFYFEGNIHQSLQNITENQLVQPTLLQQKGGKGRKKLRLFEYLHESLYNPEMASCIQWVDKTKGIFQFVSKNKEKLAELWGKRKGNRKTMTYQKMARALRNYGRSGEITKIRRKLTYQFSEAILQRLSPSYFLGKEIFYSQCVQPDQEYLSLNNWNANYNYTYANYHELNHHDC
Method in brief: as §1

[14] = target: ELF4 (Homo sapiens, UniProt Q99607 1-663); settings: protein: recombinant; tags: N-terminal GST; dsDNA, one strand shown
Method in brief: as §1

[15] = target: T9, ELK4 (Homo sapiens, UniProt P28324-2 1-405); settings: protein: recombinant; tags: N-terminal GST; dsDNA, one strand shown
T9 sequence: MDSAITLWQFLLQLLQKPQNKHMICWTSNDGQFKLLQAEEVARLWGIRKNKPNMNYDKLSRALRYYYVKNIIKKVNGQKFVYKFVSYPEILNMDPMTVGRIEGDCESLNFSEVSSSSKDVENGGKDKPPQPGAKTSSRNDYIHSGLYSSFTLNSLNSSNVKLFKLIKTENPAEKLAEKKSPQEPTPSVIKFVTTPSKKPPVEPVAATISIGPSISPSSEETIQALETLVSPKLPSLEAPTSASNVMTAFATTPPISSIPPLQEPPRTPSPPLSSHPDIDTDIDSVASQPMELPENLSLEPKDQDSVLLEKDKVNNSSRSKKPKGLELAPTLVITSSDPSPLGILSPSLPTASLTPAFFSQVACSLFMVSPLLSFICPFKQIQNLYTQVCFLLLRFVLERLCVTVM
Method in brief: as §1

[16] = target: T10, ETV2 (Homo sapiens, UniProt O00321 1-342); settings: protein: recombinant; tags: N-terminal GST; dsDNA, one strand shown
T10 sequence: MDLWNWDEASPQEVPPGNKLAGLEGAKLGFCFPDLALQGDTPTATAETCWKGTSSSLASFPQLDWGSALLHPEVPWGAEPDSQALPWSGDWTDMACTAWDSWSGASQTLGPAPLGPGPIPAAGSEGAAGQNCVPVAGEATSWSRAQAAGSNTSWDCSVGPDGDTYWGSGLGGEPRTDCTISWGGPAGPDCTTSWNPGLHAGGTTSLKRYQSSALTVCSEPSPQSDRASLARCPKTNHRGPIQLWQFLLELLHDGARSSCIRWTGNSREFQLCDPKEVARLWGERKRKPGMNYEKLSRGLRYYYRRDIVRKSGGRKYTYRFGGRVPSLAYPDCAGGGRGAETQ
Method in brief: as §1

[17] = target: T11, ELF3 (Homo sapiens, UniProt P78545 1-371); settings: protein: recombinant; tags: N-terminal GST; dsDNA, one strand shown
T11 sequence: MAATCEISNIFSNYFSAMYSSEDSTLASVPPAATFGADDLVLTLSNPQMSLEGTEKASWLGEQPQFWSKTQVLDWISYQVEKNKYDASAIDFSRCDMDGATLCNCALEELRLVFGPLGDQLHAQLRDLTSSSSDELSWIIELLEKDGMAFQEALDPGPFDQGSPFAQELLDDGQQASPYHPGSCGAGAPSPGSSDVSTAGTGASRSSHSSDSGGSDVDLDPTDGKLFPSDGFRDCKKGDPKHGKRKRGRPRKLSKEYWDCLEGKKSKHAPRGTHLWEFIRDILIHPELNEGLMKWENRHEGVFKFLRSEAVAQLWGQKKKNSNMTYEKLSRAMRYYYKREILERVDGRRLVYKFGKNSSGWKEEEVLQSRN
Method in brief: as §1

[18] = target: CRX (Homo sapiens, UniProt O43186 1-299); settings: protein: recombinant; tags: N-terminal GST; dsDNA, one strand shown
Method in brief: as §1

[19] = target: ETV1 (Homo sapiens, UniProt P50549 1-477); settings: protein: recombinant; tags: N-terminal GST; dsDNA, one strand shown
Method in brief: as §1

Chain of SPIB (Q01892 whole entry): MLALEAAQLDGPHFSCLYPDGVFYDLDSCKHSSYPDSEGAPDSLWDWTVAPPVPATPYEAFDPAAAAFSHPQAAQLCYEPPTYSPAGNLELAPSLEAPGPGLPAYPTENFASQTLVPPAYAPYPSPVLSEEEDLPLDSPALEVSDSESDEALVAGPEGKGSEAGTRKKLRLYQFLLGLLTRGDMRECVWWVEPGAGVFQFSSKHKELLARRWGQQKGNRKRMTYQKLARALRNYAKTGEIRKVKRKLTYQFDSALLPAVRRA
Chain of HSF1 (Q00613 whole entry): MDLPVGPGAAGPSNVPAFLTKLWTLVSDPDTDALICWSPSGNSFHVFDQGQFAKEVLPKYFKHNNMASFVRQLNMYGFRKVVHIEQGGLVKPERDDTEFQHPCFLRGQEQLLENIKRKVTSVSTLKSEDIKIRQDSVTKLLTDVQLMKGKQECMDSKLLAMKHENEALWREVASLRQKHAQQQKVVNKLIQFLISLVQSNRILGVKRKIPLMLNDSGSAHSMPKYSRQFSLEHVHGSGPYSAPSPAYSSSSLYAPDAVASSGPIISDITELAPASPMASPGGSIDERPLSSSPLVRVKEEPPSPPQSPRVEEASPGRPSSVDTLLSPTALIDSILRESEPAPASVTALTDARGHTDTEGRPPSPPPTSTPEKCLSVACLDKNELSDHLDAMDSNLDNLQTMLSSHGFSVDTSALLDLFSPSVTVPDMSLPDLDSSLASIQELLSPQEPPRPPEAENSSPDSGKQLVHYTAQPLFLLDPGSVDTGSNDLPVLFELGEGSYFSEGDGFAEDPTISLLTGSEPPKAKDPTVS
Chain of ELF1 (P32519 whole entry): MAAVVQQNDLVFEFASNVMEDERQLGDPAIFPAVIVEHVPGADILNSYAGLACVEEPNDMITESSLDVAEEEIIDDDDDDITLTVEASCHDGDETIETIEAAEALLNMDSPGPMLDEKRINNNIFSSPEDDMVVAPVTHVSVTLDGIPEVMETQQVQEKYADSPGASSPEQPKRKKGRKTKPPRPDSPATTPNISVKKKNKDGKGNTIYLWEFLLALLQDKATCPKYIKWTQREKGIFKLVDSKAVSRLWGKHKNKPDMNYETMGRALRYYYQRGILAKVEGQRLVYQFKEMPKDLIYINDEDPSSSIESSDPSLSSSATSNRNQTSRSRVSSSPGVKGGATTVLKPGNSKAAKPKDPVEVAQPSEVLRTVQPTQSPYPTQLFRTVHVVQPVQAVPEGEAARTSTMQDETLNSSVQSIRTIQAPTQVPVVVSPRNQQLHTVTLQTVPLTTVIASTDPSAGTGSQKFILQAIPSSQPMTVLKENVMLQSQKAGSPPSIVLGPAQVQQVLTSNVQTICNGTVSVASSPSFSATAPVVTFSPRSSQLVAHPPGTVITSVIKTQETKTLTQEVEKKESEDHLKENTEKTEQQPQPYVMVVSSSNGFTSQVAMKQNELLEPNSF
Chain of CRX (O43186 whole entry): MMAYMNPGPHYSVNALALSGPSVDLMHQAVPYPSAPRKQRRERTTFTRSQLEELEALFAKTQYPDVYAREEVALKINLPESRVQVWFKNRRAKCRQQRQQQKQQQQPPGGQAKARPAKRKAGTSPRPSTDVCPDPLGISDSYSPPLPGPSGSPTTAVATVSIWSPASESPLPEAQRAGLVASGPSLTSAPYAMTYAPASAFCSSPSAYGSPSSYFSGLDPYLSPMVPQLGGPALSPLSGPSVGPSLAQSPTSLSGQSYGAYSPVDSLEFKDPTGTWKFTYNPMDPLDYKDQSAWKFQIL
Chain of ELF4 (Q99607 whole entry): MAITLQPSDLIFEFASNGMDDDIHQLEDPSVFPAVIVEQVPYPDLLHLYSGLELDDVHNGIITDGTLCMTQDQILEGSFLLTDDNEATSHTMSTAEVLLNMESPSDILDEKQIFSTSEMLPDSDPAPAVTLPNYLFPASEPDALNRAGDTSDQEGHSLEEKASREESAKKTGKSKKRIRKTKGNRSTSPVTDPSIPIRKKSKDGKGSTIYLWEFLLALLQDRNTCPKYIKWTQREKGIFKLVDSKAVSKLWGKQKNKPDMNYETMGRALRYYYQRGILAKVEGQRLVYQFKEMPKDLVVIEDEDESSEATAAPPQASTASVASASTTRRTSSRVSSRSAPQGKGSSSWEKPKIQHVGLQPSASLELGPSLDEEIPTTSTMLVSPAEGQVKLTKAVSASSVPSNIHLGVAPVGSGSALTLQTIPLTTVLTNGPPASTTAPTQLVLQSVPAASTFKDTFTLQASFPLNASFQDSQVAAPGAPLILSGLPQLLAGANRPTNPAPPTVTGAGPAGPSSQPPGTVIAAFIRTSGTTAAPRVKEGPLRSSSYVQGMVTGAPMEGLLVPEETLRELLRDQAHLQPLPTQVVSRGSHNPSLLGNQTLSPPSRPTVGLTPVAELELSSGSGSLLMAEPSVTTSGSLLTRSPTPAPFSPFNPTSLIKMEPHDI
Chain of ETV5 (P41161 whole entry): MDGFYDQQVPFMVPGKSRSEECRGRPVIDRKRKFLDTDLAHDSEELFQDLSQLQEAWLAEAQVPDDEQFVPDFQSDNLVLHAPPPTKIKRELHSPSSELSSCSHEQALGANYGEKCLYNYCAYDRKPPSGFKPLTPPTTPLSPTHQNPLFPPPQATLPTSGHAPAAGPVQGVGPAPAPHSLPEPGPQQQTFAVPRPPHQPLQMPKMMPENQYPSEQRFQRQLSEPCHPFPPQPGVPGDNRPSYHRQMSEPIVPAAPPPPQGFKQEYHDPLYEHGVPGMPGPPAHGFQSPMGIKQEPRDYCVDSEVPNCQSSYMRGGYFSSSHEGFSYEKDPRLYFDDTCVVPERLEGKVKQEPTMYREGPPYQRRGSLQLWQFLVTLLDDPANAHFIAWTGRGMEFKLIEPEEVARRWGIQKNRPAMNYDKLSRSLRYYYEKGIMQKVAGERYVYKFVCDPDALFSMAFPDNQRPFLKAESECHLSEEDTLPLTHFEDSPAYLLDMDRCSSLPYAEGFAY
Chain of ETV1 (P50549 whole entry): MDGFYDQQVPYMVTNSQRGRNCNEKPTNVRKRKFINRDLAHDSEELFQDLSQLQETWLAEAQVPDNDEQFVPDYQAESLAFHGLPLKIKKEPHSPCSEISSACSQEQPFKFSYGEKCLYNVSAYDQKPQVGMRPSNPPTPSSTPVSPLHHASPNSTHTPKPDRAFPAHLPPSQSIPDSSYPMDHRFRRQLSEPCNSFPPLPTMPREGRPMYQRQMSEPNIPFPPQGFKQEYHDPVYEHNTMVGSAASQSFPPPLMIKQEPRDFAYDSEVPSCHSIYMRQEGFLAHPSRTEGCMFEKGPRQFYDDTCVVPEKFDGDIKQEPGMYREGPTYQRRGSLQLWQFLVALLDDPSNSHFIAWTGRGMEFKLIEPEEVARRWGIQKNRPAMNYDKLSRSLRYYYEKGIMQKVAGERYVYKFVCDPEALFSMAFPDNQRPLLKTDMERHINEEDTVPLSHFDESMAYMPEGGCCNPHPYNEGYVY

GATTCT
binding signal [1]: 1.28 fold enrichment (6-mer frequency, TF over GST control) | binding signal [2]: 1.22 fold enrichment (6-mer frequency, TF over GST control) | binding signal [3]: 1.29 fold enrichment (6-mer frequency, TF over GST control) | binding signal [4]: 1.21 fold enrichment (6-mer frequency, TF over GST control) | binding signal [5]: 1.26 fold enrichment (6-mer frequency, TF over GST control) | binding signal [6]: 1.26 fold enrichment (6-mer frequency, TF over GST control) | binding signal [7]: 1.3 fold enrichment (6-mer frequency, TF over GST control) | binding signal [8]: 1.27 fold enrichment (6-mer frequency, TF over GST control) | binding signal [9]: 1.33 fold enrichment (6-mer frequency, TF over GST control) | binding signal [10]: 1.13 fold enrichment (6-mer frequency, TF over GST control) | binding signal [11]: 1.18 fold enrichment (6-mer frequency, TF over GST control) | binding signal [12]: 2.08 fold enrichment (6-mer frequency, TF over GST control) | binding signal [13]: 1.11 fold enrichment (6-mer frequency, TF over GST control) | binding signal [14]: 1.19 fold enrichment (6-mer frequency, TF over GST control) | binding signal [15]: 1.36 fold enrichment (6-mer frequency, TF over GST control) | binding signal [16]: 1.15 fold enrichment (6-mer frequency, TF over GST control) | binding signal [17]: 1.05 fold enrichment (6-mer frequency, TF over GST control) | binding signal [18]: 1.58 fold enrichment (6-mer frequency, TF over GST control) | binding signal [19]: 1.25 fold enrichment (6-mer frequency, TF over GST control)
